According to PubChem BioAssay AID1851 (National Center for Advancing Translational Sciences (NCATS), 2009):
Out of some 16,000 compounds screened, about 5,800 (36%) were called active. Another 23% or so got no clear call; they are omitted. Calls come from the whole dose curve; as a rule, active = well fitted curve in the direction sought with a large enough effect; inconclusive = small, poorly fitted or top-dose-only effect, or effect the other way; inactive = no such curve, though single readings can be large or run the other way. This is one part of the list. The source holds several records for some structures; these can differ, active in one and inactive in another.

The compounds below were run against Cytochrome P450 2C19 (Homo sapiens) (UniProt P33261) (assay: Cytochrome panel assay with activity outcomes). Conditions: recombinant CYP, pro-luciferin dealkylation, luminescence, p450-cyp2c19; series mostly up to 57.1 µM; activity, negative = inhibition: at the top concentration.
Chain of Cytochrome P450 2C19 (Homo sapiens) (P33261 whole entry, looked up): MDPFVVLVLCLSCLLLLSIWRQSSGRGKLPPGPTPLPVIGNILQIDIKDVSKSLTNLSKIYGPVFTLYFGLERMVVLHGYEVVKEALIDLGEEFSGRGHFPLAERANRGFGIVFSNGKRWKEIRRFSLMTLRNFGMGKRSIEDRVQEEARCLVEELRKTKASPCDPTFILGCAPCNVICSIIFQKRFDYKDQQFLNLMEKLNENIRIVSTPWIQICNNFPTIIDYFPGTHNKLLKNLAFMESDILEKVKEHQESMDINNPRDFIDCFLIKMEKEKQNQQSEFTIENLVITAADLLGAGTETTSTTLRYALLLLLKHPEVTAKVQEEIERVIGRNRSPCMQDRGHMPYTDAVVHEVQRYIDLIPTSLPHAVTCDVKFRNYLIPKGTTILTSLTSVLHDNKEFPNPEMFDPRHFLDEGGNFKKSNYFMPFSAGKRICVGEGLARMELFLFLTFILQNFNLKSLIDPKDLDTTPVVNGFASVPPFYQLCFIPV
% is set by controls: 0 for no effect and ±100 for the full control effect.

SMILES	AC50	activity, negative = inhibition
COc1cc2nncc(SCc3ccc(Cl)c(Cl)c3)c2cc1OC	2.51 µM (active)	
COCCNC(=O)c1ccc2c(c1)nc(C)n2-c1cc(OC)c(OC)c(OC)c1	inactive	
COCCn1c(=O)c(-c2cc(F)cc(F)c2)nc2cncnc21		-22% (inactive)
Cc1ccccc1Cn1cnc2c(cnn2C(C)(C)C)c1=O	2 µM (active)	
CCCCC1CC(/C(C)=N/NC(N)=O)OC1=O (stereo not given)		-23% (inactive)
CN(CCO)Cc1ncccc1O		42.9% [at 11.4 µM] (inactive)
CC(=O)OC[C@H]1O[C@@H](O/N=C(\C)CCN2CCCc3nc(C)c(C)cc32)[C@H](OC(C)=O)[C@@H](OC(C)=O)[C@H]1OC(C)=O		-24.1% [at 11.4 µM] (inactive)
CN1CCN(c2nc(-c3cccc(C#N)c3)nc3ccccc23)CC1		-12.9% (inactive)
O=C(c1ccncc1)N1CCC2(CCCN(Cc3ccccc3)C2)CC1		-1.19% (inactive)
CCNc1ncc2nc(-c3cccs3)c(=O)n(Cc3cccc(OC)c3)c2n1		-27.9% (inactive)
COc1ccccc1N1CCN(CCN(C(=O)C2CCCCC2)c2ccccn2)CC1		-20.8% (inactive)
N#Cc1ccc(CN2CC3(CCN(C(=O)c4cccc(F)c4)CC3)C2)cc1	2 µM (active)	
O=P(O)(O)O[C@@H]1O[C@H](CO)[C@@H](O)[C@H](O)[C@@H]1O		38.5% [at 11.4 µM] (inactive)
O=C1C[C@H]2C(=O)[C@@H]1[C@@H](C(=O)O)[C@H]2C(=O)O		-11.8% [at 11.4 µM] (inactive)
C1CCC(C(C[C@@H]2CCCCN2)C2CCCCC2)CC1		-2.64% [at 25.6 µM] (inactive)
Nc1nc(-c2cccc([N+](=O)[O-])c2)cc(-c2cc(-c3cccc([N+](=O)[O-])c3)nc(N)n2)n1		14.8% [at 11.4 µM] (inactive)
CC(=C/c1ccccc1)/C=N/n1cnnc1	0.355 µM (active)	
COc1ccc(CC(=O)NC(=S)Nc2ccc(S(=O)(=O)NC(C)(C)C)cc2)cc1	25.1 µM (active)	
Cc1cc(/C=N\NC(=O)c2cccs2)c(C)n1-c1ccc2ncccc2c1		-70.7% (inactive)
COc1ccc(NC(=O)N2CC[C@@]3(CCCN(C(=O)c4c(C)noc4C)C3)C2)cc1		49.9% (inactive)
CCN1C(=O)[C@H]2[C@H]3[C@H](O)[C@H](O)C/C(=N/NC(=O)OCc4ccccc4)[C@@H]3CC[C@@H]2C1=O		36.5% [at 11.4 µM] (inactive)
CN(C)c1ncc2nc(CCc3ccccc3)c(=O)n(CCC#N)c2n1	10 µM (active)	
O=C(Nc1cccc(NC(=O)c2ccccc2[N+](=O)[O-])n1)c1ccccc1[N+](=O)[O-]	8.91 µM (active)	
CN1CCN(CC(=O)N2c3ccccc3Sc3cc4ccccc4cc32)CC1		-1.84% [at 11.4 µM] (inactive)
Oc1ccc2ccccc2c1C=NCc1c(O)ccc2ccccc12		-16.5% [at 11.4 µM] (inactive)

SMILES	AC50	activity, negative = inhibition
Cc1ccc(-c2ncccc2OC(=O)C23CC4CC(CC(C4)C2)C3)cc1	14.1 µM (active)	
Cc1ccc(S(=O)(=O)Nc2ccccc2C(=O)c2ccc(C)c(C)c2)cc1		30.1% [at 11.4 µM] (inactive)
CC1=NN(c2ccc(S(=O)(=O)O)cc2)C(=O)/C1=C\c1ccc(Cl)cc1		-11.1% [at 11.4 µM] (inactive)
CN1CCN(c2ncc3nc(-c4cccs4)c(=O)n(CCc4ccccc4)c3n2)CC1		-23.1% (inactive)
COc1ccc(NC(=O)CSc2nnc(C3CC3)n2N)cc1		-23.3% (inactive)
Cc1oc(-c2ccccc2Cl)nc1CSCC(=O)NC1CC1	14.1 µM (active)	
Cc1ccc(C(=O)NC(=S)Nc2ccc(S(=O)(=O)N3CCN(C)CC3)cc2)cc1	15.8 µM (active)	
O=C(C(NS(=O)(=O)c1cccs1)c1ccccc1)N1CCN(c2ccccc2)CC1 (stereo not given)	1.41 µM (active)	
N#CCCn1c(=O)c(-c2ccc(F)cc2)nc2cnc(OCc3ccccc3)nc21		15.8% (inactive)
COc1ccc2[nH]cc(CCNc3cc(-c4ccoc4)ncn3)c2c1	5.01 µM (active)	
NS(=O)(=O)c1ccc(N=Nc2c(O)c(C(=O)O)cc3ccccc23)cc1		9.68% [at 11.4 µM] (inactive)
O=C(O)[C@@H](O)[C@@H](O)[C@H](O)[C@H](O)CO		2.53% [at 11.4 µM] (inactive)
Cn1c(=O)n(-c2ccc(Cl)cc2)c(=O)c2c3c(sc21)COC(C)(C)C3	20 µM (active)	
CC1CCN(CC(=O)Nc2cccc([N+](=O)[O-])c2)CC1	4.47 µM (active)	
COc1ccc(NC(=O)N2CCC3(CC2)CCN(C(=O)c2cnccn2)CC3)cc1	25.1 µM (active)	
Cc1ccc(C)c2sc(NC(=O)c3ccc(N4CCCCC4)c([N+](=O)[O-])c3)nc12	2.82 µM (active)	
COc1ccccc1-c1nccc(NCc2ccccc2)n1	7.94 µM (active)	
O=C1CC[C@H](NC(=O)c2ccccc2)C(=O)N1		28.7% [at 11.4 µM] (inactive)
COc1ccc(-c2nc3cnc(N4CCN(C)CC4)nc3n(CCc3ccccc3)c2=O)cc1		1.01% (inactive)
Cc1ccc(-n2ncc(N(C)C)c(Cl)c2=O)cc1		-22.8% (inactive)
CC[N+](C)(CC)CCOC(=O)C1c2ccccc2Oc2ccccc21		2.44% [at 25.6 µM] (inactive)
CCOC(=O)c1cccc(C(=O)OCC)n1		-3.88% (inactive)
O=C(O)[C@@H](S)[C@H](S)C(=O)O		-39.9% [at 11.4 µM] (inactive)
Cc1ccc(C(=O)NC(=S)NCC2CCCO2)cc1 (stereo not given)	6.31 µM (active)	
O=C(NCCc1c[nH]c2ccccc12)[C@H]1C[C@@H]1[C@H](NP(=O)(c1ccccc1)c1ccccc1)c1ccccc1	1.26 µM (active)	

SMILES	AC50	activity, negative = inhibition
COc1ncc2nc(-c3cc(F)cc(F)c3)c(=O)n(-c3ccccc3)c2n1		-6.54% (inactive)
COc1ccc(C(=O)/C=C2/c3ccccc3CC(C)(C)N2C)cc1	15.8 µM (active)	
CCC(C)(C)c1ccc(Oc2cccc(C(=O)O)c2)cc1		-38.4% [at 11.4 µM] (inactive)
CCOc1cc(CNCCO)cc(Br)c1OCc1ccccc1Cl	7.08 µM (active)	
O=C(NC1CCN(Cc2ccccc2)CC1)c1ccc(I)cc1	15.8 µM (active)	
CSc1nc(-c2ccc(C)cc2)[nH]c1S(=O)(=O)c1ccccc1	8.91 µM (active)	
CCCCC[C@H](O)c1cccc(OCc2ccc3ccccc3n2)c1	6.31 µM (active)	
FC(F)Sc1ccc(N=C2NN=C(c3ccc4c(c3)OCCO4)CS2)cc1	2.24 µM (active)	
CCCOc1ccc(N2C(=O)CC(S/C(N)=N/N=C(\C)c3cccs3)C2=O)cc1 (stereo not given)	6.31 µM (active)	
CCN(CC)S(=O)(=O)c1ccc2c(c1)nc(SCC(=O)N1CCOCC1)n2-c1ccccc1OC		-25.7% (inactive)
Cc1cc(C)cc(-n2c(C)cc(C=C(C#N)C#N)c2C)c1	5.62 µM (active)	
CC(=O)Nc1ccc(NCN2C(=O)C3C4CCC(C4)C3C2=O)cc1 (stereo not given)		-17.9% (inactive)
C[C@H](Nc1ncnc2sc3c(c12)CCC3)C(=O)O		-27.4% (inactive)
CC1=CC(=O)c2ccccc2C1=O	2.51 µM (active)	
CCCOc1ccc(C(=O)CCNc2ccc(C)c(Cl)c2)cc1	0.398 µM (active)	
Cc1ccccc1C(=O)Oc1ccc(Br)cc1C(=S)N1CCCC1	2.24 µM (active)	
Cc1cnc(CNc2ncncc2-c2ccc(C(=O)N(C)C)cc2)cn1		0.3% (inactive)
Cc1c(NC(=O)CSc2nnc3c4ccccc4n(CCc4ccccc4)c3n2)c(=O)n(-c2ccccc2)n1C	25.1 µM (active)	
C=CCNS(=O)(=O)c1cccc2cc(C(=O)O)c(O)cc12		16.1% (inactive)
Cc1onc(-c2c(Cl)cccc2Cl)c1C(=O)Nc1ccc2c(c1)OCO2	1.12 µM (active)	
O=C(NC(=S)Nc1ccc(C(=O)N2CCOCC2)cc1)c1ccc([N+](=O)[O-])cc1		3.86% (inactive)
C/C(C[n+]1ccccc1)=N\N=C(N)N		40.3% [at 11.4 µM] (inactive)
COCC(=O)N1CCC[C@@]2(CCN(C(=O)Nc3cccc(F)c3)C2)C1		17.5% (inactive)
COc1cccc(OC)c1OCCNC[C@@H]1COc2ccccc2O1	794 nM (active) and inactive	
CCCNC(=O)OC[C@@H]1O[C@H](CCO/N=C2\c3cc(OC)ccc3O[C@H](c3cccc(OC)c3)[C@H]2O)C=C[C@@H]1Oc1ccc(OC)cc1	1.58 µM (active)	

SMILES	AC50	activity, negative = inhibition
c1cncc(CNc2ccnc(-c3ccc4c(c3)OCO4)n2)c1	5.01 µM (active)	
O=C(Nc1ccccc1)N1CCCC2(CCN(C(=O)c3cnccn3)CC2)C1		31.9% (inactive)
Cc1nc2ncnn2c(C)c1CCC(=O)NCc1ccccc1		-23.7% (inactive)
COc1ccc(/C(O)=C2/C(=O)C(=O)N(CCN3CCOCC3)C2c2ccc(C)cc2)cc1 (stereo not given)		-8.32% (inactive)
Cc1noc(C)c1-c1nc(NC2CCNCC2)c2ccccc2n1		-9.75% (inactive)
CCOc1cc(/C=N/n2cnnc2)c(Br)cc1O	10 µM (active)	
CCOC(=O)c1ccccc1N/C=C1\CCCCC1=O	22.4 µM (active)	
OC[C@@H]1NC[C@@H](O)[C@H]1O		22.6% (inactive)
CCc1nnc(NC(=O)c2c(C)nn(-c3ccccc3)c2Cl)s1	20 µM (active)	
COc1ccc(-c2nc3cnc(OC)nc3n(-c3ccc(OC)cc3)c2=O)cc1		19.5% (inactive)
Clc1ccc(-c2nnc(CCc3ccccc3)o2)c(Cl)c1	1.41 µM (active)	
Cc1ccc(NCC(=O)N/N=C/c2ccc(OC(=O)c3ccco3)cc2)cc1	2.51 µM (active)	
CCN[C@@H]1C[C@H](C)S(=O)(=O)c2sc(S(N)(=O)=O)cc21		-20.6% [at 25.6 µM] (inactive)
O=C(N/N=C\c1cn(-c2ccccc2)nc1-c1ccccc1)c1ccc(Br)o1	2 µM (active)	
COc1ccc(C[C@@](C)(N)C(=O)O)cc1OC		-38% [at 25.6 µM] (inactive)
C=CCN=C1CC(C)(C)CC(=O)/C1=C(/O)CCC(=O)OC	14.1 µM (active)	
Cn1cccc1C(=O)N1CCC2(CCCN(c3ccccc3)C2)CC1	7.94 µM (active)	
O=C(Nc1ccc(Cl)cc1Cl)c1cccc(N2C(=O)C=CC2=O)c1	3.98 µM (active)	
O=C(O)c1ccc(C(=O)Nc2cccc3ccccc23)c(C(=O)O)c1		12.6% [at 11.4 µM] (inactive)
COc1ccc(-n2c(=O)cnc3cnc(OC)nc32)cc1		8.17% (inactive)
O=c1c(-c2cc(F)cc(F)c2)nc2cncnc2n1C1CC1		-28.2% (inactive)
CO[C@@H]1/C=C\O[C@]2(C)Oc3c(C)c(O)c4c(O)c(cc(O)c4c3C2=O)NC(=O)/C(C)=C\C=C/[C@H](C)[C@@H](O)[C@H](C)[C@H](O)[C@H](C)[C@H](OC(C)=O)[C@@H]1C		-13.1% [at 11.4 µM] (inactive)
c1ccc(C(c2ccccc2)N2CCC3(CCNCC3)CC2)cc1	3.98 µM (active)	
Cc1cc(C(=O)N[C@H](c2ccccc2)[C@@]2(C)C[C@@H]2[C@@H](C)C(=O)Nc2ccc3ccccc3c2)n(C)n1	15.8 µM (active)	
Cc1nc(SCC(=O)c2ccc(Cl)s2)c2oc3ccccc3c2n1	0.178 µM (active)	
